In all, about 5,500 compounds went through this assay and about 2,000 (36%) were called active. Another 18% or so got no clear call; they are omitted. Cut-off read from the data, not from the text of the source: active = normalized growth mostly below about 0.91 (no sharp cut-off); inconclusive = no clear call, values can overlap the other calls; inactive = mostly above about 0.92. The list shows a part of the results.
Assay: chemical genetic growth profiling, strain panel (AID 1159580);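 note: tested at 20 µM; growth read once vehicle control cultures reached saturation at 30 °C; 1 = growth at the plate median or of vehicle wells; lower values mean less growth of the strain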
Conditions: S. cerevisiae deletion strains, growth OD

Measured: normalized growth

O=c1ccc2c(O)c3ccoc3cc2o1
inactive: locus YAL021C, strain ccr4, hits give low values 0.992 | locus YAL026C, strain drs2, hits give low values 0.974 | locus YAL030W, strain snc1, hits give low values 0.989 | locus YBL061C, strain skt5, hits give low values 0.982 | locus YBR009C, strain hhf1, hits give low values 0.977 | locus YBR023C, strain chs3, hits give low values 0.987 | locus YBR171W, strain sec66, hits give low values 0.983 | locus YBR231C, strain swc5, hits give low values 0.989 | locus YBR279W, strain paf1, hits give low values 0.984 | locus YCL011C, strain gbp2, hits give low values 0.989 | locus YCL016C, strain dcc1, hits give low values 0.986 | locus YCL069W, strain vba3, hits give low values 0.98 | locus YCR088W, strain abp1, hits give low values 0.967 | locus YDL005C, strain med2, hits give low values 0.986 | locus YDL040C, strain nat1, hits give low values 0.99 | locus YDR001C, strain nth1, hits give low values 0.977 | locus YDR069C, strain doa4, hits give low values 0.986 | locus YDR137W, strain rgp1, hits give low values 1.01 | locus YDR159W, strain sac3, hits give low values 0.997 | locus YDR195W, strain ref2 0.957 | locus YDR297W, strain sur2, hits give low values 0.987 | locus YDR334W, strain swr1, hits give low values 0.947 | locus YDR335W, strain msn5, hits give low values 0.994 | locus YDR392W, strain spt3, hits give low values 0.98 | locus YEL003W, strain gim4, hits give low values 0.984 | locus YEL037C, strain rad23, hits give low values 0.984 | locus YEL061C, strain CIN8 (second series), hits give low values 0.965 | locus YER015W, strain faa2, hits give low values 0.993 | locus YER016W, strain bim1, hits give low values 0.994 | locus YER111C, strain swi4, hits give low values 0.995 | locus YER155C, strain BEM2 (second series), hits give low values 0.997 | locus YFR010W, strain ubp6, hits give low values 0.968 | locus YGL167C, strain pmr1, hits give low values 0.986 | locus YGL173C, strain kem1, hits give low values 0.992 | locus YGL227W, strain vid30, hits give low values 0.981 | locus YGL240W, strain doc1, hits give low values 0.99 | locus YGL253W, strain hxk2, hits give low values 0.997 | locus YHR013C, strain ard1, hits give low values 0.956 | locus YHR027C, strain rpn1, hits give low values 0.998 | locus YHR030C, strain SLT2, hits give low values 0.997 | locus YHR079C, strain IRE1, hits give low values 0.985 | locus YHR142W, strain chs7, hits give low values 0.975 | locus YJL092W, strain hpr5, hits give low values 0.983 | locus YJL095W, strain BCK1 (second series), hits give low values 0.972 | locus YJL095W, strain BCK1, hits give low values 0.991 | locus YJL115W, strain asf1, hits give low values 0.965 | locus YJL129C, strain trk1, hits give low values 0.978 | locus YJL154C, strain vps35, hits give low values 0.966 | locus YJL164C, strain tpk1, hits give low values 0.992 | locus YJL166W, strain qcr8, hits give low values 0.963 | locus YJL187C, strain SWE1, hits give low values 0.988 | locus YJR066W, strain TOR1, hits give low values 0.935 | locus YKL160W, strain elf1, hits give low values 0.993 | locus YKR026C, strain gcn3, hits give low values 0.986 | locus YKR091W, strain srl3, hits give low values 0.984 | locus YLL001W, strain dnm1, hits give low values 0.982 | locus YLL026W, hits give low values 0.993 | locus YLL041C, strain sdh2, hits give low values 0.981 | locus YLR027C, strain aat2, hits give low values 0.976 | locus YLR113W, strain HOG1, hits give low values 1 | locus YLR221C, strain rsa3, hits give low values 0.984 | locus YLR258W, strain gsy2, hits give low values 0.987 | locus YLR262C, strain YPT6 (second series), hits give low values 1.01 | locus YLR320W, strain mms22, hits give low values 1.01 | locus YLR342W, strain FKS1, hits give low values 0.984 | locus YLR357W, strain rsc2, hits give low values 0.975 | locus YLR370C, strain arc18, hits give low values 0.984 | locus YLR384C, strain iki3, hits give low values 0.992 | locus YML120C, strain ndi1, hits give low values 0.97 | locus YMR058W, strain fet3, hits give low values 0.98 | locus YMR125W, strain sto1, hits give low values 0.983 | locus YMR129W, hits give low values 0.976 | locus YMR205C, strain PFK2, hits give low values 0.975 | locus YMR231W, strain pep5, hits give low values 0.981 | locus YNL071W, strain lat1, hits give low values 0.979 | locus YNL183C, strain NPR1, hits give low values 0.944 | locus YNL209W, strain ssb2, hits give low values 0.975 | locus YNL248C, strain rpa49, hits give low values 0.941 | locus YNL322C, strain KRE1 (second series), hits give low values 0.984 | locus YNR049C, strain mso1, hits give low values 0.996 | locus YOR001W, strain rrp6, hits give low values 0.975 | locus YOR070C, strain gyp1, hits give low values 0.992 | locus YOR080W, strain dia2, hits give low values 0.987 | locus YOR083W, strain WHI5, hits give low values 0.989 | locus YOR106W, strain vam3, hits give low values 0.977 | locus YOR231W, strain MKK1, hits give low values 0.996 | locus YOR265W, strain rbl2, hits give low values 0.973 | locus YOR270C, strain vph1, hits give low values 0.904 | locus YOR290C, strain snf2, hits give low values 0.991 | locus YPL051W, strain arl3, hits give low values 1.01 | locus YPL078C, strain atp4, hits give low values 0.974 | locus YPL106C, strain sse1, hits give low values 0.978 | locus YPL240C, strain hsp82, hits give low values 0.983 | locus YPL256C, strain CLN2, hits give low values 0.978
